Source: the supplement of paper PMC8975748
Counter-ions that a name gives are not always drawn. ± gives the standard deviation of the averaged measurements.

Experiments:
[1] = test system: Saccharomyces cerevisiae BY4741 SeMeCo community; test: mean cell size (pixel area) (pixels); higher = larger cells; conditions: 10 µM; 24 h; SM minimal medium
Outline: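 A four-plasmid fluorescent Saccharomyces cerevisiae BY4741 community was tested; each plasmid complements one auxotrophy and carries a fluorescent marker. An overnight preculture at OD600 = 1.0 was diluted to OD600 = 0.3, and 70 µl was added to 384-well plates acoustically predosed with drug (final 10 µM) in SM medium for 24 h. Cells were fixed with paraformaldehyde and imaged by automated confocal microscopy, with analysis in Harmony. Mean cell pixel area per well is averaged over 3 replicates. Same SeMeCo high-content imaging drug screen: Selleck FDA-approved drugs at 10 µM, 24 h in SM medium, 384-well plates, 3 replicates.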

[2] = test system: Saccharomyces cerevisiae BY4741 SeMeCo community; test: z-score of prototroph abundance vs DMSO median; higher = larger share of this subpopulation than in DMSO controls; conditions: 10 µM; 24 h; SM minimal medium; subpopulation (auxotrophy): Prototroph
Outline: (§1)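 A Saccharomyces cerevisiae BY4741 community carried four plasmids, each restoring one auxotrophy and encoding a distinct fluorescent protein. It was pre-grown overnight to OD600 1.0, diluted to 0.3, and 70 µl was added to 384-well plates acoustically predosed with library drugs (10 µM final), then grown 24 h in minimal SM medium. Cells were paraformaldehyde-fixed and imaged by automated confocal microscopy, with single-auxotroph fluorescent strains setting thresholds and autofluorescence correction. Each subpopulation's abundance was scored as a z-score against the vehicle-well median.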

[3] = test system: Saccharomyces cerevisiae BY4741 SeMeCo community; test: z-score of subpopulation abundance vs DMSO median, subpopulation auxotrophic for M; higher = larger share of this subpopulation than in DMSO controls; conditions: 10 µM; 24 h; SM minimal medium; subpopulation (auxotrophy): M
Outline: as §1

[4] = test system: Saccharomyces cerevisiae BY4741 SeMeCo community; test: z-score of subpopulation abundance vs DMSO median, subpopulation auxotrophic for L; higher = larger share of this subpopulation than in DMSO controls; conditions: 10 µM; 24 h; SM minimal medium; subpopulation (auxotrophy): L
Outline: as §1

[5] = test system: Saccharomyces cerevisiae BY4741 SeMeCo community; test: z-score of subpopulation abundance vs DMSO median, subpopulation auxotrophic for U; higher = larger share of this subpopulation than in DMSO controls; conditions: 10 µM; 24 h; SM minimal medium; subpopulation (auxotrophy): U
Outline: as §1

[6] = test system: Saccharomyces cerevisiae BY4741 SeMeCo community; test: z-score of subpopulation abundance vs DMSO median, subpopulation auxotrophic for H; higher = larger share of this subpopulation than in DMSO controls; conditions: 10 µM; 24 h; SM minimal medium; subpopulation (auxotrophy): H
Outline: as §1

[7] = test system: Saccharomyces cerevisiae BY4741 SeMeCo community; test: z-score of subpopulation abundance vs DMSO median, subpopulation auxotrophic for LM; higher = larger share of this subpopulation than in DMSO controls; conditions: 10 µM; 24 h; SM minimal medium; subpopulation (auxotrophy): LM
Outline: as §1

[8] = test system: Saccharomyces cerevisiae BY4741 SeMeCo community; test: z-score of subpopulation abundance vs DMSO median, subpopulation auxotrophic for HM; higher = larger share of this subpopulation than in DMSO controls; conditions: 10 µM; 24 h; SM minimal medium; subpopulation (auxotrophy): HM
Outline: as §1

[9] = test system: Saccharomyces cerevisiae BY4741 SeMeCo community; test: z-score of subpopulation abundance vs DMSO median, subpopulation auxotrophic for HU; higher = larger share of this subpopulation than in DMSO controls; conditions: 10 µM; 24 h; SM minimal medium; subpopulation (auxotrophy): HU
Outline: as §1

[10] = test system: Saccharomyces cerevisiae BY4741 SeMeCo community; test: z-score of subpopulation abundance vs DMSO median, subpopulation auxotrophic for UM; higher = larger share of this subpopulation than in DMSO controls; conditions: 10 µM; 24 h; SM minimal medium; subpopulation (auxotrophy): UM
Outline: as §1

[11] = test system: Saccharomyces cerevisiae BY4741 SeMeCo community; test: z-score of subpopulation abundance vs DMSO median, subpopulation auxotrophic for HL; higher = larger share of this subpopulation than in DMSO controls; conditions: 10 µM; 24 h; SM minimal medium; subpopulation (auxotrophy): HL
Outline: as §1

[12] = test system: Saccharomyces cerevisiae BY4741 SeMeCo community; test: z-score of subpopulation abundance vs DMSO median, subpopulation auxotrophic for HLU; higher = larger share of this subpopulation than in DMSO controls; conditions: 10 µM; 24 h; SM minimal medium; subpopulation (auxotrophy): HLU
Outline: as §1

[13] = test system: Saccharomyces cerevisiae BY4741 SeMeCo community; test: z-score of subpopulation abundance vs DMSO median, subpopulation auxotrophic for HLM; higher = larger share of this subpopulation than in DMSO controls; conditions: 10 µM; 24 h; SM minimal medium; subpopulation (auxotrophy): HLM
Outline: as §1

[14] = test system: Saccharomyces cerevisiae BY4741 SeMeCo community; test: z-score of subpopulation abundance vs DMSO median, subpopulation auxotrophic for HUM; higher = larger share of this subpopulation than in DMSO controls; conditions: 10 µM; 24 h; SM minimal medium; subpopulation (auxotrophy): HUM
Outline: as §1

[15] = test system: Saccharomyces cerevisiae BY4741 SeMeCo community; test: z-score of subpopulation abundance vs DMSO median, subpopulation auxotrophic for LUM; higher = larger share of this subpopulation than in DMSO controls; conditions: 10 µM; 24 h; SM minimal medium; subpopulation (auxotrophy): LUM
Outline: as §1

[16] = test system: Saccharomyces cerevisiae BY4741 SeMeCo community; test: z-score of subpopulation abundance vs DMSO median, subpopulation auxotrophic for HLUM; higher = larger share of this subpopulation than in DMSO controls; conditions: 10 µM; 24 h; SM minimal medium; subpopulation (auxotrophy): HLUM
Outline: as §1

[17] = test system: Saccharomyces cerevisiae BY4741 SeMeCo community; test: z-score of subpopulation abundance vs DMSO median, subpopulation auxotrophic for LU; higher = larger share of this subpopulation than in DMSO controls; conditions: 10 µM; 24 h; SM minimal medium; subpopulation (auxotrophy): LU
Outline: as §1

| SMILES | mean cell size [1] | z-score of prototroph abundance [2] | z-score of subpopulation abundance [3] | z-score of subpopulation abundance [4] | z-score of subpopulation abundance [5] | z-score of subpopulation abundance [6] | z-score of subpopulation abundance [7] | z-score of subpopulation abundance [8] | z-score of subpopulation abundance [9] | z-score of subpopulation abundance [10] | z-score of subpopulation abundance [11] | z-score of subpopulation abundance [12] | z-score of subpopulation abundance [13] | z-score of subpopulation abundance [14] | z-score of subpopulation abundance [15] | z-score of subpopulation abundance [16] | z-score of subpopulation abundance [17] |
| --- | --- | --- | --- | --- | --- | --- | --- | --- | --- | --- | --- | --- | --- | --- | --- | --- | --- |
| CC(=O)OCC(CCn1cnc2cnc(N)nc21)COC(C)=O [Famciclovir] | 12.6 ± 0.22 | 0.55 | -0.23 | 0.46 | -0.77 | 0.1 | -0.17 | 0.41 | -0.39 | -0.68 | 0.32 | -0.67 | 1.57 | -0.82 | -0.18 | 1.06 |  |
| COc1ccc(NS(=O)(=O)c2ccc(N)cc2)nn1 [Sulfamethoxypyridazine] | 12.2 ± 0.35 | 0.98 | -0.66 |  | 0.12 | -0.64 | -0.89 | -0.15 | -0.08 | 0.13 |  | -0.41 |  | -0.17 | -0.72 | -0.55 | -0.73 |
| COc1nc2ccc(Br)cc2cc1[C@@H](c1ccccc1)[C@@](O)(CCN(C)C)c1cccc2ccccc12 [Bedaquiline fumarate] | 11.2 ± 0.16 | -1.58 | -0.55 |  | 0.97 | 1.1 | 0.49 | 0.33 | 1.44 | 4.1 | 0.4 | 0.68 |  | 1.74 |  | 1.29 | 0.86 |
| Clc1ccc(C(Cn2ccnc2)OCc2c(Cl)cccc2Cl)c(Cl)c1 (stereo not drawn) [Isoconazole nitrate] | 12.1 ± 0.18 | -7.83 | -0.17 |  | 2.14 | 21 | -1.59 |  | 11.7 | 5.43 | 3.07 | 2.86 | 13.3 |  |  | 9.4 | -1.43 |
| COc1ccnc(C[S+]([O-])c2nc3cc(OC(F)F)ccc3[nH]2)c1OC (stereo not drawn) [Pantoprazole] | 12.4 ± 0.15 | -0.32 | 0.27 |  | -0.43 |  | 0.04 | -0.27 | 0.3 |  | 0.9 | 1.13 |  |  | -0.41 | 0.7 | 0.17 |
| CCCCC(=O)O[C@H]1CC[C@H]2[C@@H]3CCc4cc(O)ccc4[C@H]3CC[C@]12C [Estradiol valerate] | 12.4 ± 0.22 | 0.39 | 0.23 | -0.51 | 0.05 | -0.49 | -0.71 | -0.23 | -0.05 | 0 | -0.58 | 0.43 | -0.87 | 0.19 | -0.45 | -0.75 |  |
| CN1[C@@H]2CC[C@H]1C[C@@H](OC(=O)c1c[nH]c3ccccc13)C2 [Tropisetron] | 12.15 ± 0.079 | -1.48 | 1.72 |  | -0.36 | 0.66 |  | 2.08 | 0.59 | 0.48 | 1.63 | 1.41 |  | 0.95 | 1.16 |  | 0.87 |
| CO/N=C(\C(=O)N[C@@H]1C(=O)N2C(C(=O)[O-])=C(C[N+]3(C)CCCC3)CS[C@H]12)c1csc(N)n1 [Cefepime Dihydrochloride Monohydrate] | 12.4 ± 0.19 | -0.67 | 0.62 | 0.49 | -0.42 | 0.4 | 0.72 | 1.14 | -0.45 | 0.07 | 0.83 | 0.65 | 0.34 | 0.6 | 1.06 | 0.19 |  |
| CN1CCC(=C2c3ccccc3C=Cc3ccccc32)CC1 [Cyproheptadine hydrochloride] | 12.61 ± 0.097 | 0.23 | -0.18 |  | 0.43 | -0.32 | -0.35 | -0.58 | -0.56 | -0.25 |  | -0.31 |  | -0.68 | -0.73 | -0.08 | 0.02 |
| COC(=O)C1=C(C)NC(C)=C(C(=O)OCC(C)C)C1c1ccccc1[N+](=O)[O-] (stereo not drawn) [Nisoldipine] | 12.2 ± 0.14 | -0.75 | 0.83 |  | -0.48 | 0.84 | 1.4 | 0.97 | 0.04 | 0.03 | 0.67 | 0.34 |  | 1.07 | 0.88 |  | -0.62 |
| CCC(C)n1ncn(-c2ccc(N3CCN(c4ccc(OCC5COC(Cn6cncn6)(c6ccc(Cl)cc6Cl)O5)cc4)CC3)cc2)c1=O (stereo not drawn) [Itraconazole] | 11.93 ± 0.1 | -10.4 | 0.3 |  |  | 18.3 | 1.85 | 7.45 |  | 11.4 | 17.3 | 7.28 | 12.5 |  | 6.18 | 7.85 | -0.44 |
| Cc1ccc(O)c([C@H](CCN(C(C)C)C(C)C)c2ccccc2)c1 [Tolterodine tartrate] | 12.36 ± 0.069 | -0.65 | 0.22 | 0.31 | -0.01 | -0.19 | 1.32 | 0.62 | 0.88 | 1.04 | -0.22 | 0.29 | -0.01 | 1.13 | 1.3 | -0.2 |  |
| CNC1CCCN(c2c(F)cc3c(=O)c(C(=O)O)cn(C4CC4)c3c2OC)C1 (stereo not drawn) [Balofloxacin] | 12.32 ± 0.029 | -0.14 | 0.44 |  | 0.18 | -0.4 | -0.13 | -0.09 | 0.32 | 0.59 |  | -0.57 |  | 0.67 | 0.17 | -0.35 | -0.04 |
| CC[C@H]1OC(=O)[C@H](C)[C@@H](O[C@H]2C[C@@](C)(OC)[C@@H](O)[C@H](C)O2)[C@H](C)[C@@H](O[C@@H]2O[C@H](C)C[C@H](N(C)C)[C@H]2O)[C@](C)(O)C[C@@H](C)CN(C)[C@H](C)[C@@H](O)[C@]1(C)O [Azithromycin] | 12.5 ± 0.14 | -0.03 | -0.81 |  |  | -0.15 | 0.27 | -0.55 | 0.02 | -0.55 |  | -0.06 | 0.46 |  | 0.31 | 0.36 | 0.14 |
